# Reference: ChEMBL document CHEMBL1961873, “Compounds: GSK PKIS; Assays: Nanosyn kinase panel” (2012)
# Columns and labels:
# [1] = target: T1, Inhibitor of nuclear factor kappa-B kinase subunit epsilon (Homo sapiens) (UniProt Q14164); settings: at 1 µM;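 also: reported values are averaged percent inhibition figures against human IKKε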
# T1 sequence (whole entry): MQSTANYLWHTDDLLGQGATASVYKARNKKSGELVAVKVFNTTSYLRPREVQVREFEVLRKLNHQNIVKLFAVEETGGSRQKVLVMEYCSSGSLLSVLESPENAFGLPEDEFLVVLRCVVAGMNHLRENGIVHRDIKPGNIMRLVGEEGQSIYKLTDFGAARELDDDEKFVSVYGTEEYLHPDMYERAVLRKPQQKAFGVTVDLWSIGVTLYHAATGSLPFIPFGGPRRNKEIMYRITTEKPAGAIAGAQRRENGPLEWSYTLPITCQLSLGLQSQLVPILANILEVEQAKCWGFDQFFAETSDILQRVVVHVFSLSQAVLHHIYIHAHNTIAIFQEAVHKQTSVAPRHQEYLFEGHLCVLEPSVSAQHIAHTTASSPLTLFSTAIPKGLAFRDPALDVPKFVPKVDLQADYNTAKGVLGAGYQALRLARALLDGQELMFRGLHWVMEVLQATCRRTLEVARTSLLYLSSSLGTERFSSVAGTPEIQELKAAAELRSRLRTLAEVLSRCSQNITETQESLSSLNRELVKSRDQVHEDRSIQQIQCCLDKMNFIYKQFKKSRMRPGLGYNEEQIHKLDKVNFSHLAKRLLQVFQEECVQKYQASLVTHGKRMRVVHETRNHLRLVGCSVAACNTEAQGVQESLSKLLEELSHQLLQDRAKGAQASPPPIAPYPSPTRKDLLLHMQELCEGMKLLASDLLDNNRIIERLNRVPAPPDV
# [2] = target: T2, Serine/threonine-protein kinase Nek1 (Homo sapiens) (UniProt Q96PY6); settings: at 0.1 µM
# T2 sequence (whole entry): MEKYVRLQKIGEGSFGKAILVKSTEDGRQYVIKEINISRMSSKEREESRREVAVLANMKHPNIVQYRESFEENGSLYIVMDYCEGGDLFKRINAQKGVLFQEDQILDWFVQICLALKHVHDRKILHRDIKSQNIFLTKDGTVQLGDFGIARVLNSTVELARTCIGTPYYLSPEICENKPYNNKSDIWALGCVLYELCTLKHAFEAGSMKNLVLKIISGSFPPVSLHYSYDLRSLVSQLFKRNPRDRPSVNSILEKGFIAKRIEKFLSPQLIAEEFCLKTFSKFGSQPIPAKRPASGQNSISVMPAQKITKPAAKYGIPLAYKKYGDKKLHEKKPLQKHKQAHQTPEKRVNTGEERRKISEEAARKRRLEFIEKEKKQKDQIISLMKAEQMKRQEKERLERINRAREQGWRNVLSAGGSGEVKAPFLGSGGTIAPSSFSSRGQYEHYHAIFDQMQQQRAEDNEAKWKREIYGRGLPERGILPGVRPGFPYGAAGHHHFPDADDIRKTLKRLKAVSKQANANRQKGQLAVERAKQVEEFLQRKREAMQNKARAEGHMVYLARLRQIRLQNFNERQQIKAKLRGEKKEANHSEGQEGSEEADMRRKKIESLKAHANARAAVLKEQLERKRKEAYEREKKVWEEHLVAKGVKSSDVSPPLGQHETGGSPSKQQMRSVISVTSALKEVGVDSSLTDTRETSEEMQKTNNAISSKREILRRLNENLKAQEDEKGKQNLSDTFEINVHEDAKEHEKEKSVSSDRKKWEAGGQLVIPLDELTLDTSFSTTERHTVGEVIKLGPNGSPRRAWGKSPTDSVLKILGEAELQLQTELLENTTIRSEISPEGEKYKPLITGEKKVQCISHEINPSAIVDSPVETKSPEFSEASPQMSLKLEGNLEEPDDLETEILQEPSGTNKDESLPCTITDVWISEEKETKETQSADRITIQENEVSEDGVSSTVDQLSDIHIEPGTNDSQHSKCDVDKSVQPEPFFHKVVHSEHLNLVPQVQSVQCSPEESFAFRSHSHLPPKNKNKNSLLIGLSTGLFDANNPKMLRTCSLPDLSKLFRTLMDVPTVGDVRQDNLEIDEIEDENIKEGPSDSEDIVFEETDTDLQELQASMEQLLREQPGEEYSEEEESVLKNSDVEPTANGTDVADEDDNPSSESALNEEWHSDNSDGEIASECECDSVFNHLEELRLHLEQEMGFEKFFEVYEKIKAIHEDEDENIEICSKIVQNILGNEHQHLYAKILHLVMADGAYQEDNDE
# [3] = target: T2, Serine/threonine-protein kinase Nek1 (Homo sapiens); settings: at 1 µM
# [4] = target: T3, Serine/threonine-protein kinase Nek2 (Homo sapiens) (UniProt P51955); settings: at 0.1 µM
# T3 sequence (whole entry): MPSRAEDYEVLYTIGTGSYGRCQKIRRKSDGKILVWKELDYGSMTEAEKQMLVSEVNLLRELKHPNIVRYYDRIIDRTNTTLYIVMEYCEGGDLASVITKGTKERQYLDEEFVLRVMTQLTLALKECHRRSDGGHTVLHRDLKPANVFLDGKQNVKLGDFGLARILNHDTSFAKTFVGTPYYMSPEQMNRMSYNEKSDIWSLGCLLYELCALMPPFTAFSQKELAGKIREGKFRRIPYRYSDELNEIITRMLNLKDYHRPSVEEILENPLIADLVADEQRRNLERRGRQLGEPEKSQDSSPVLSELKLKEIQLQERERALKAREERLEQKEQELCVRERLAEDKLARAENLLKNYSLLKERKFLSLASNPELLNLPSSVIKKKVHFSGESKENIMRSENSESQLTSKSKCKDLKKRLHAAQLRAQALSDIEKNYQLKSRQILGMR
# [5] = target: T3, Serine/threonine-protein kinase Nek2 (Homo sapiens); settings: at 1 µM
# [6] = target: Serine/threonine-protein kinase Nek6 (Homo sapiens) (UniProt Q9HC98); settings: at 0.1 µM
# Sequence of Serine/threonine-protein kinase Nek6 (Homo sapiens) (Q9HC98 whole entry): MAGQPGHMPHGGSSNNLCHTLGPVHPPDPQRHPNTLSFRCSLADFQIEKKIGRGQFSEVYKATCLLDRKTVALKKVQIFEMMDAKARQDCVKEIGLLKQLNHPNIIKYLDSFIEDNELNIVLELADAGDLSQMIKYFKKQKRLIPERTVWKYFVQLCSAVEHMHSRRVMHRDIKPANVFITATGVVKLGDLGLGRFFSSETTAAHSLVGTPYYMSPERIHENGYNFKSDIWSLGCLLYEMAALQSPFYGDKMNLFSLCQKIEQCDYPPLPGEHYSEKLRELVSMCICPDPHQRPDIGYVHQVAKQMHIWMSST
# [7] = target: Serine/threonine-protein kinase Nek6 (Homo sapiens) (UniProt Q9HC98); settings: at 1 µM
# [8] = target: Serine/threonine-protein kinase Nek7 (Homo sapiens) (UniProt Q8TDX7); settings: at 0.1 µM
# Sequence of Serine/threonine-protein kinase Nek7 (Homo sapiens) (Q8TDX7 whole entry, looked up): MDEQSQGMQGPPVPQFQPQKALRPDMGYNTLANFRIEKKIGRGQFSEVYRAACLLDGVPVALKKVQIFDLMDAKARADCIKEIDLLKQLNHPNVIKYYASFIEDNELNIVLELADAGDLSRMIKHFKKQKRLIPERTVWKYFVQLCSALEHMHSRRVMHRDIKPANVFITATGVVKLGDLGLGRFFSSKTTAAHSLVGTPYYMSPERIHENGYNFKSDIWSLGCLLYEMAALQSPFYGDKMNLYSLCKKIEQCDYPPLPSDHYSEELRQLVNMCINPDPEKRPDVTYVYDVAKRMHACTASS
# [9] = target: Serine/threonine-protein kinase Nek7 (Homo sapiens) (UniProt Q8TDX7); settings: at 1 µM
# [10] = target: T4, Serine/threonine-protein kinase Nek9 (Homo sapiens) (UniProt Q8TD19); settings: at 0.1 µM
# T4 sequence (whole entry): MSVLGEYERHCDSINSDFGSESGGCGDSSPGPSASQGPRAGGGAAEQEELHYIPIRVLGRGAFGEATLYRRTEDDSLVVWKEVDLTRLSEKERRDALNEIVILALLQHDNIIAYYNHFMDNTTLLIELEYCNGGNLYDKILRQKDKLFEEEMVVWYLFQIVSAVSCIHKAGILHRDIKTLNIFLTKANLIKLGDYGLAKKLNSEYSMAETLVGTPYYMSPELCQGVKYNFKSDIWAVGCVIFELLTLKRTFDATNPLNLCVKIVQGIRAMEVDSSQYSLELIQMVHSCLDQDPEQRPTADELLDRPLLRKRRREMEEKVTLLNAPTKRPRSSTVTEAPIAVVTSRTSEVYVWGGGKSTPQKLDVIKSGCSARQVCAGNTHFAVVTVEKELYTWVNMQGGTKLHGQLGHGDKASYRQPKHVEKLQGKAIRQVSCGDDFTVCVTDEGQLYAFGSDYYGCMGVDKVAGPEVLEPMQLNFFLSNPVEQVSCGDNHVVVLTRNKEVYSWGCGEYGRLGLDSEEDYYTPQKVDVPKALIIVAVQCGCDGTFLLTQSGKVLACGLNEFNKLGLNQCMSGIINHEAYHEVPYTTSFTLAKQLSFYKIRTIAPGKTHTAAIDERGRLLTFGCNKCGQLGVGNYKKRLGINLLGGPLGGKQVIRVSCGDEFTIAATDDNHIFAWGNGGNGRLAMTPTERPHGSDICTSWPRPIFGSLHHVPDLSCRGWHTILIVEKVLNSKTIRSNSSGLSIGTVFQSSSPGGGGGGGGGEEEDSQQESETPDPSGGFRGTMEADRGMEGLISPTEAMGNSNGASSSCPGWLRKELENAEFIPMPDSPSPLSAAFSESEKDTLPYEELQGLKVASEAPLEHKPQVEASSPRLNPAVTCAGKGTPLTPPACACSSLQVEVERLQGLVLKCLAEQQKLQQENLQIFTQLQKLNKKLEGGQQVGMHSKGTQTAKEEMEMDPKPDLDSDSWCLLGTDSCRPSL
# [11] = target: T4, Serine/threonine-protein kinase Nek9 (Homo sapiens); settings: at 1 µM
# [12] = target: Serine/threonine-protein kinase PLK1 (Homo sapiens) (UniProt P53350); settings: at 0.1 µM
# Sequence of Serine/threonine-protein kinase PLK1 (Homo sapiens) (P53350 whole entry): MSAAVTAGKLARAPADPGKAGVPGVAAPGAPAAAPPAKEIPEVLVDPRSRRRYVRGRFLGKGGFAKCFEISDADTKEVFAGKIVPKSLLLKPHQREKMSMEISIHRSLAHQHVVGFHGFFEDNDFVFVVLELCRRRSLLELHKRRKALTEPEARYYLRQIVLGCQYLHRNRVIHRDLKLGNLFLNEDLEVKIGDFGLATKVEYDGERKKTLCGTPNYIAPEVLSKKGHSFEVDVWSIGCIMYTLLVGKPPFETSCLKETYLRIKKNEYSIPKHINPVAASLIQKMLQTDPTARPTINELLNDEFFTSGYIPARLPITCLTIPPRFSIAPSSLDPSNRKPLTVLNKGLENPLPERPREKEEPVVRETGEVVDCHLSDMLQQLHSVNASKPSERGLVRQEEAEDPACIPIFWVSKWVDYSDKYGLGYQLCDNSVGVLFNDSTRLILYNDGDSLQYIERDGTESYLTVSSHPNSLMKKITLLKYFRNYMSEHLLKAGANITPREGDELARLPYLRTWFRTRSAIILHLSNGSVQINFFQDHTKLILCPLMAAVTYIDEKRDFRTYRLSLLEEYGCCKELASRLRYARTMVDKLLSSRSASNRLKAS
# [13] = target: Serine/threonine-protein kinase PLK1 (Homo sapiens) (UniProt P53350); settings: at 1 µM
# [14] = target: T5, Dual specificity protein kinase TTK (Homo sapiens) (UniProt P33981); settings: at 0.1 µM
# T5 sequence (whole entry): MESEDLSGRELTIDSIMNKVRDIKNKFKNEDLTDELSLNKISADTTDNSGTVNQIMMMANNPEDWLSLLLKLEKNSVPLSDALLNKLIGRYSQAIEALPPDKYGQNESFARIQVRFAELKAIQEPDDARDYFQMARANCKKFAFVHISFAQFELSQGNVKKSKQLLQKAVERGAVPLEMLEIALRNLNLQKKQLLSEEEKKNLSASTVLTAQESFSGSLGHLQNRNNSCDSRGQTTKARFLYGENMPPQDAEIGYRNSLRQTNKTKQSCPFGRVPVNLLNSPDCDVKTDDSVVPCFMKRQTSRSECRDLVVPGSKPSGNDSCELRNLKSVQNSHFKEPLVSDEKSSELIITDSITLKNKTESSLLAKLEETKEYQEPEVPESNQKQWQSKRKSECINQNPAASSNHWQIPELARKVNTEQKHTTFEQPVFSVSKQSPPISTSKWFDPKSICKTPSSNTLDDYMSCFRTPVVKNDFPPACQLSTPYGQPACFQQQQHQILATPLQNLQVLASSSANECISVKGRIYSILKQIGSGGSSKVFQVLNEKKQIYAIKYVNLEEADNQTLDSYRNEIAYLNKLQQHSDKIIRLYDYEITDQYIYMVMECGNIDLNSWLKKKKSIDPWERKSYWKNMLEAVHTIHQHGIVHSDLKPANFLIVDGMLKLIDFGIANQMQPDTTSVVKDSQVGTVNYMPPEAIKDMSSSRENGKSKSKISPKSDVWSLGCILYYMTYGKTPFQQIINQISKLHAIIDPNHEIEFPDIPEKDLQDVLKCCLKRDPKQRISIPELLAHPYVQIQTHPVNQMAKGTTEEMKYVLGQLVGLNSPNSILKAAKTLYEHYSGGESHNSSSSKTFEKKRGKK
# [15] = tested on: T6, Receptor-type tyrosine-protein kinase FLT3 (Homo sapiens), P36888 [D835Y]; settings: at 1 µM
# T6 sequence (whole entry): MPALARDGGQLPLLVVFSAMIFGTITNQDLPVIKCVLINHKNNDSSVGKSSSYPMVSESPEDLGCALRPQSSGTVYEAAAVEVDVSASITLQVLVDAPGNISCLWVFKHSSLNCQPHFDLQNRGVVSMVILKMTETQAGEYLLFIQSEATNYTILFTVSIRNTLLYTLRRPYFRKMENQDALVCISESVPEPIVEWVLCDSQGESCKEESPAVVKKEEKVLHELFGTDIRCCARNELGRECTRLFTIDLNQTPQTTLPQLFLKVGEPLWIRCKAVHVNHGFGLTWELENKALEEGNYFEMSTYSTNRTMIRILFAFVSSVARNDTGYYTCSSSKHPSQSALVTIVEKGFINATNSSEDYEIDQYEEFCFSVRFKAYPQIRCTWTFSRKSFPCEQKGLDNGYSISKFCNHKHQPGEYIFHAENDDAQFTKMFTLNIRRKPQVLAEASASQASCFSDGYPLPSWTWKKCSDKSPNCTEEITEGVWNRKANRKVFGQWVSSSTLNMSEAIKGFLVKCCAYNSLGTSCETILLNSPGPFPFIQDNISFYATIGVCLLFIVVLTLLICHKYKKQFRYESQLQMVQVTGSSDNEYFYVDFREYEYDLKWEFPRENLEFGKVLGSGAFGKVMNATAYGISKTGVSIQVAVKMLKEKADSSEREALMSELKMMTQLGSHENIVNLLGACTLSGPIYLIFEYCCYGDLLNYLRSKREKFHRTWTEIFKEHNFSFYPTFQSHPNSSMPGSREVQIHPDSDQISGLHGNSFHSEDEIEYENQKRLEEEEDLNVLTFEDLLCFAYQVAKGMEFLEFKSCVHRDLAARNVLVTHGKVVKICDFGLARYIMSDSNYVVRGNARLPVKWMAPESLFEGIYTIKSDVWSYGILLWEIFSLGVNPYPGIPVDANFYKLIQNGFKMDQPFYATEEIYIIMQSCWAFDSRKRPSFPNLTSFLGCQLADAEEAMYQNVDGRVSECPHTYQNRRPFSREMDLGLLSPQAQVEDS
# [16] = target: Vascular endothelial growth factor receptor 3 (Homo sapiens) (UniProt P35916); settings: at 0.1 µM
# Sequence of Vascular endothelial growth factor receptor 3 (Homo sapiens) (P35916 whole entry): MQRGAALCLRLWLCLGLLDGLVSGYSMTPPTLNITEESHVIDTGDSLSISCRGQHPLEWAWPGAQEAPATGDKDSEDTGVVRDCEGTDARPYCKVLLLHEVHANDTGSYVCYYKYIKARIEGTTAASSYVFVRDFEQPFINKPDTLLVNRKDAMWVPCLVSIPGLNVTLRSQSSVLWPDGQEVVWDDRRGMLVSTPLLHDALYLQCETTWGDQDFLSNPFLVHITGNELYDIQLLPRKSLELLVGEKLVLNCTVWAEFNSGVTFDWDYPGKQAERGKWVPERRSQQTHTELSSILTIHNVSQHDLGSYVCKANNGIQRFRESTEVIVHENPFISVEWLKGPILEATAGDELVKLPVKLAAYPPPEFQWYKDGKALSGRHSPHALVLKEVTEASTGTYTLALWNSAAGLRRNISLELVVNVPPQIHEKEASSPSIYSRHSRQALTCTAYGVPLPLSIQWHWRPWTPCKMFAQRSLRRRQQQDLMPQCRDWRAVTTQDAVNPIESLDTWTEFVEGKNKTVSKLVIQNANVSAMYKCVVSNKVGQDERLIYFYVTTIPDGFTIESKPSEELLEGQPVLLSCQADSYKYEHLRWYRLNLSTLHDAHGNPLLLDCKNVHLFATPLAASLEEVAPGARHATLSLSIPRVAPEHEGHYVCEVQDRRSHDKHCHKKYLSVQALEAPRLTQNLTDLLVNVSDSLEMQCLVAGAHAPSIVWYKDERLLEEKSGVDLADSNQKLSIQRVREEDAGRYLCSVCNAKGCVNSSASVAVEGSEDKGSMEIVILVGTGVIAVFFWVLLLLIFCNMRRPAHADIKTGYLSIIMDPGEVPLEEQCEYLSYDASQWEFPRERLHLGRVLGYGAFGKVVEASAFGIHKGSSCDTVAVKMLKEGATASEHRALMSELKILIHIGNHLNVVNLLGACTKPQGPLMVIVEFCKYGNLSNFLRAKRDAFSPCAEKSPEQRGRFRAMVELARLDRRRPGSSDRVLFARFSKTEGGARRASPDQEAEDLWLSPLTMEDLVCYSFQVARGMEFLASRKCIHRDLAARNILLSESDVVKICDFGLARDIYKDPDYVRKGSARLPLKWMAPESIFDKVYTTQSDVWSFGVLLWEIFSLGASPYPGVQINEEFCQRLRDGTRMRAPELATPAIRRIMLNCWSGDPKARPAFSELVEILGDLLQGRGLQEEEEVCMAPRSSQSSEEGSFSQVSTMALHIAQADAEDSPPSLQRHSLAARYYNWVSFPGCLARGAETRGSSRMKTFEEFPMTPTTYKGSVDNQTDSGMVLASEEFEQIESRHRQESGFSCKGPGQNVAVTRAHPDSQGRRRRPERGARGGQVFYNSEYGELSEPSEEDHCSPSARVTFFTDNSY
# [17] = target: Vascular endothelial growth factor receptor 3 (Homo sapiens) (UniProt P35916); settings: at 1 µM
# [18] = target: Macrophage colony-stimulating factor 1 receptor (Homo sapiens) (UniProt P07333); settings: at 0.1 µM
# Sequence of Macrophage colony-stimulating factor 1 receptor (Homo sapiens) (P07333 whole entry): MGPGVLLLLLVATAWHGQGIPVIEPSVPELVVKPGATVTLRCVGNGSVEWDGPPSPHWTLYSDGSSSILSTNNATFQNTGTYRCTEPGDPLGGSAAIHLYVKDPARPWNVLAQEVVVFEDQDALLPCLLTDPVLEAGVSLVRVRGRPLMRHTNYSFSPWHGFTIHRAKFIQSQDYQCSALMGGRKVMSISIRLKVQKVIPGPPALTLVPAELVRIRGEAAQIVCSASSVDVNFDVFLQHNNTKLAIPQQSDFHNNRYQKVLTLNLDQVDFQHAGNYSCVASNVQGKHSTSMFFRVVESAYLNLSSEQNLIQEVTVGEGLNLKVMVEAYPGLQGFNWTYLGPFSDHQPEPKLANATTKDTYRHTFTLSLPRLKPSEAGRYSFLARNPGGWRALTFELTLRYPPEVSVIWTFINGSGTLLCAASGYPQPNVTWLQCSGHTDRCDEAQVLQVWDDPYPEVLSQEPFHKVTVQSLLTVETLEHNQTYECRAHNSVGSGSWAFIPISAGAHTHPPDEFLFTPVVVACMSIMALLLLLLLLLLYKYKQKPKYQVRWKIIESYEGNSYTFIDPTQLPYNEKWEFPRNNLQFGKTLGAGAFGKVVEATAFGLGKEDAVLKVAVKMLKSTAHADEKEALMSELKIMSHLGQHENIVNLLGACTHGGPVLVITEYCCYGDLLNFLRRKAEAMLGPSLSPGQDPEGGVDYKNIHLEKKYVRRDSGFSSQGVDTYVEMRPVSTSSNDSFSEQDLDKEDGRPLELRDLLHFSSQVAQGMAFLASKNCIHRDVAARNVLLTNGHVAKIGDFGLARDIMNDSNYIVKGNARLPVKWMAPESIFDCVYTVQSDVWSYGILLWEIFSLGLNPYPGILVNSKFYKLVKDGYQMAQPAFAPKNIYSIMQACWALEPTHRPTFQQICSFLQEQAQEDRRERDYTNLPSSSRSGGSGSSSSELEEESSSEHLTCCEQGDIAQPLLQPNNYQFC
# [19] = target: Macrophage colony-stimulating factor 1 receptor (Homo sapiens) (UniProt P07333); settings: at 1 µM
# [20] = target: Tyrosine-protein kinase Fyn (Homo sapiens) (UniProt P06241); settings: at 0.1 µM
# Sequence of Tyrosine-protein kinase Fyn (Homo sapiens) (P06241 2-537 limits assumed): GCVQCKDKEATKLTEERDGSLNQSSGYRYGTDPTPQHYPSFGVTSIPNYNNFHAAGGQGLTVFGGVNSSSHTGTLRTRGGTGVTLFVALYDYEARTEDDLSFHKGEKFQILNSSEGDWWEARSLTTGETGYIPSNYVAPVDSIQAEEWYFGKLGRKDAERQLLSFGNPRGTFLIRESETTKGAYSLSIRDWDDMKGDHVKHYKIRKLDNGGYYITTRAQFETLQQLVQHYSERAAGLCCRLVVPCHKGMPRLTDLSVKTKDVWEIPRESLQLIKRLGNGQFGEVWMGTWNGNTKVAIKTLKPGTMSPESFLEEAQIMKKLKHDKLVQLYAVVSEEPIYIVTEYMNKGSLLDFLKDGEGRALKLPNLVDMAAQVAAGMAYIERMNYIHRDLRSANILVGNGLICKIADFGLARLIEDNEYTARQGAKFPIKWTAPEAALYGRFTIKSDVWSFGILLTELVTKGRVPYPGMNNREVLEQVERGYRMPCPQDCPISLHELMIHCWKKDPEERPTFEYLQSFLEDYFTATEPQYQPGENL
Structure (SMILES),inhibition [1],inhibition [2],inhibition [3],inhibition [4],inhibition [5],inhibition [6],inhibition [7],inhibition [8],inhibition [9],inhibition [10],inhibition [11],inhibition [12],inhibition [13],inhibition [14],inhibition [15],inhibition [16],inhibition [17],inhibition [18],inhibition [19],inhibition [20]
COc1cccc(-n2ncc3c(N/N=C/c4ccc(S(C)(=O)=O)cc4)ncnc32)c1,8.64%,1.92%,5.16%,2.11%,1.84%,1.65%,-0.32%,3.45%,2.28%,4.38%,1.23%,1.67%,0.92%,2.54%,61.9%,-2.95%,31.4%,6.39%,22.5%,32.4%
CCn1c(-c2nonc2N)nc2c(C#CC(C)(C)O)nc(OCCNC)cc21,46.6%,1.96%,2.74%,5.33%,2.6%,2.62%,1.71%,4.06%,9.15%,7.21%,7.49%,6.83%,8.02%,7.19%,-0.49%,1.76%,11.6%,-0.38%,3.67%,1.14%
Cc1cc(-c2ccccn2)cc(C)c1/C=C/c1cncc(-c2nn[nH]n2)c1,5.98%,1.6%,2.75%,5.75%,4.38%,0.78%,3.18%,2.68%,7.82%,5.24%,5.99%,5.02%,5.56%,11.3%,12%,9.28%,14.4%,1.45%,12.3%,4.53%
